In PubChem BioAssay (NCATS):
Results filed as inconclusive are left out. A call without a number means that no potency is given here. Activity calls are given as the source filed them. Calls come from the whole dose curve; as a rule, active = well fitted inhibition curve with a large enough effect; inconclusive = small, poorly fitted or top-dose-only effect; inactive = no such curve, though single readings can be large or run the other way.

The compounds below were run against Protein phosphatase 1D (Homo sapiens) (UniProt O15297) (assay: RapidFire Mass Spectrometry qHTS Assay for Modulators of WT P53-Induced Phosphatase 1 (WIP1) (AID 1347424;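 note: amount of dephosphorylated VEPPL-S-QETFS peptide product formed by WIP1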)). Conditions: WIP1 dephosphorylation of phosphopeptide, RapidFire MS; series mostly up to 63 µM.
Outline: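 Mass-spectrometric measurement of dephosphorylated peptide after a 5 min room-temperature reaction of 10 nM WIP1 with 2 uM phosphopeptide, following 1 h compound preincubation in 30 mM MgCl2 buffer.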
Potency is the fitted concentration of half-maximal effect.

Sequence of Protein phosphatase 1D (Homo sapiens) (O15297 whole entry, looked up): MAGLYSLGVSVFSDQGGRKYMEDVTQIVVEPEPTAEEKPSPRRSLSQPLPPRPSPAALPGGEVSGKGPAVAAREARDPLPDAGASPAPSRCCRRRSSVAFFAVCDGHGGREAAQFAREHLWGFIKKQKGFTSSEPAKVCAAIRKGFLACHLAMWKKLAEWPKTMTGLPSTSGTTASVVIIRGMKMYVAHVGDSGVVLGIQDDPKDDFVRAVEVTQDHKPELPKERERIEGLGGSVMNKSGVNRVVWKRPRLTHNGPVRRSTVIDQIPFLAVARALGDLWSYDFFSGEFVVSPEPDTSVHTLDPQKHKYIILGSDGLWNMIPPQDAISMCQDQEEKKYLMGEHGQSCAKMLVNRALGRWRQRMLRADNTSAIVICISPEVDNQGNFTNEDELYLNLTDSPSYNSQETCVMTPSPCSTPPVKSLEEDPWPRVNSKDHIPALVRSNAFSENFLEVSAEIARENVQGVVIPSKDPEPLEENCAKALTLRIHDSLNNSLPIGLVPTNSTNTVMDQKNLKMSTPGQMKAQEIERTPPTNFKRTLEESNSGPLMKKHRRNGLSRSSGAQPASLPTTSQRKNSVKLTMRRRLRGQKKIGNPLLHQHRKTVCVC

Question: For `CC(C)NC[C@@H](O)COc1cccc2ccccc12`, which Potency is on record?
Answer: inactive

Question: Which Potency does the source give for `CCCCC(CC)CN=C(N)NC(N)=NCCCCCCN=C(N)NC(N)=NCC(CC)CCCC` (stereo not given) here?
Answer: inactive

Question: Which Potency does the source give for `COc1cccc(CCc2ccccc2OCC(CN(C)C)OC(=O)CCC(=O)O)c1` (stereo not given) here?
Answer: inactive

Question: `O=C(Nc1ccc(Oc2ccc(Cl)cc2)c(Cl)c1)c1cc(I)cc(I)c1O` was tested. Which Potency did it give?
Answer: inactive

Question: `CCCCCCCCCCCCCCCC[N+](C)(C)CCN(Cc1ccc(OC)cc1)c1ncccn1` was tested. Which Potency did it give?
Answer: inactive

Question: For `Oc1c(Cl)cc(Cl)cc1Sc1cc(Cl)cc(Cl)c1O`, which Potency is on record?
Answer: 12.6 µM (active)

Question: `COc1ccc(/C=C/C(=O)c2ccc(OC)cc2OC)cc1` was tested. Which Potency did it give?
Answer: inactive

Question: With `CCCOC(C(=O)OC1CCN(C)CC1)(c1ccccc1)c1ccccc1` as the compound, how does the Potency read?
Answer: inactive

Question: For `C[n+]1c2cc(N)ccc2cc2ccc(N)cc21` (tested in a mixture with another compound), which Potency is on record?
Answer: inactive

Question: With `COc1ccc(OC)c(C(O)CNC(=O)CN)c1` (stereo not given) as the compound, how does the Potency read?
Answer: inactive

Question: `C[C@H]1C[C@H]2[C@@H]3CCC4=CC(=O)C=C[C@]4(C)[C@@]3(Cl)[C@@H](O)C[C@]2(C)[C@@]1(O)C(=O)CO` was tested. Which Potency did it give?
Answer: inactive

Question: Which Potency does the source give for `CC(C)(C)NC(=O)[C@@H]1CN(Cc2cccnc2)CCN1C[C@@H](O)C[C@@H](Cc1ccccc1)C(=O)N[C@H]1c2ccccc2C[C@H]1O` here?
Answer: inactive

Question: Which Potency does the source give for `Oc1ccc(Cl)cc1Sc1cc(Cl)ccc1O` here?
Answer: 31.6 µM (active)

Question: For `CCOC(=O)/C=C(C)/C=C/C=C(C)/C=C/c1c(C)cc(OC)c(C)c1C`, which Potency is on record?
Answer: inactive

Question: `C[C@H](CCC(=O)O)[C@H]1CC[C@H]2[C@@H]3C(=O)C[C@@H]4CC(=O)CC[C@]4(C)[C@H]3CC(=O)[C@]12C` was tested. Which Potency did it give?
Answer: inactive
